The text below walks through data of ChEMBL document CHEMBL4513216, “Probing the Open Global Health Chemical Diversity Library for Multistage-Active Starting Points for Next-Generation Antimalarials” (ACS Infect Dis, 2020).

Among all 65,000 compounds or so, about 2,100 (3.2%) showed an effect of 50% or more. The median lay at about -52%. The full list was thinned out, with strong results kept by preference.

The experiment has as its system Plasmodium falciparum. In words: Screen against P. falciparum Asexual Blood Stage (ABS), at 5uM. The following applies: tested at 5 uM. Type of experiment: functional, Dd2.
As for `CN(C)C(=O)CN1CCC2(CCCN(Cc3cccnc3)C2)C1=O` (stereo not given), the INHIBITION turned out to be -34%.

Regarding `N#Cc1ccc(NCCc2n[nH]c(=O)[nH]2)cc1Cl`, the INHIBITION is reported as -36.1%. In the case of `CCN1CCNC(=O)C12CCN(C(=O)c1ccccn1)CC2` it was -86.3%; in that of `CNS(=O)(=O)CC(=O)NC(C)Cc1ccc(Br)cc1` (stereo not given), -89.6%; in that of `O=C(Cc1ccccc1)N1CCC2(CCN2Cc2ccc(F)cc2)C1` (stereo not given), -12.1%.

Consider `COc1ccc2c(c1)C1(CCNCC1)CC2NC1CC1` (stereo not given), for which the INHIBITION was 0.674%. Regarding `O=C(c1cnc(-c2ccccc2)s1)N1CCC2(CC1)OCCO2`, the INHIBITION is recorded as -174%. Take `CCOCC(O)CN1CCN(C(=O)Cc2ccc(C)nc2)CC1` (stereo not given): the INHIBITION was -7.76%.

On to `O=C1N(CCc2ccccc2)CCCC1(O)CNCc1ccc(F)cc1` (stereo not given), for which the INHIBITION stood at 78.1%.

As to `c1ccc(CN2CCCC[C@H]3CN(c4ncccn4)C[C@H]32)cc1`, the INHIBITION worked out at 3.59%. As to `Cc1nc(O)cc(CN2CC=C(c3cnn(C(C)(C)C)c3)CC2)n1`, the INHIBITION is recorded as -58.8%. For the compound `Cc1cc(CN2C[C@@H]3CCCO[C@@H]3[C@H](N(C)C(C)C)C2)no1`, the INHIBITION turned out to be -18.2%. In the case of `CC(=O)N1C[C@@H]2CN(Cc3cccnc3)CCO[C@@H]2C1` it was -51.9%. As to `Cc1nc(C2(NCc3cccc(F)c3F)CCCCC2)no1`, the INHIBITION is -42.2%. In the case of `COc1cccc(CN2CCC(c3nn(CCN)c4nccnc34)C2)c1` (stereo not given) it was 89.1%; in that of `CCCN1CCN(C(=O)c2cccc(C)n2)[C@H]2CS(=O)(=O)C[C@H]21`, -129%. For the compound `Cn1nc(-c2cccs2)cc1[C@H]1CN2CC[C@H]1C[C@@H]2CNS(C)(=O)=O`, the INHIBITION was -60.1%. The same measure for `O=C(Cc1ccccc1)N1CCN(Cc2noc(C3CC3)n2)CC1`: -62.4%; for `CN(C)C(=O)COC[C@H]1CC[C@@H]2[C@@H](CCN2Cc2ccccn2)O1`: -79.4%. The same measure for `O=C(NC[C@H]1C[C@@H]2CCN1C[C@@H]2CN1CCCCC1)Nc1ccccc1`: -34.9%. In the case of `CCN(CC)C(=O)c1ccc(NC(=O)CNc2ccc(F)cc2Cl)cc1` it was -91.8%.

For `Cn1ccnc1CNC1CCCOc2c1ccc1ccccc21` (stereo not given), the INHIBITION is on record as 77.2%. Take `O=S1(=O)CCC(n2cc(C3=CCN(CCc4ccccc4)CC3)cn2)C1` (stereo not given): the INHIBITION amounted to -45.5%. Regarding `CC(C)Nc1ccnc(N2Cc3cnc(C(C)(C)C)nc3C2)n1`, the INHIBITION is recorded as 50.1%. Take `COCC1CC2(CCN(c3ccccn3)CC2)CN1C(C)C` (stereo not given): the INHIBITION is listed as -41%.

Turning to `CCc1cc(N2CCC(NC3CN4CCC3CC4)CC2)nc(N(C)C)n1` (stereo not given), the INHIBITION is listed as -25.1%. The same measure for `COCCN1CCN(S(=O)(=O)C2CC2)Cc2cccnc21`: -40.8%; for `COc1ccc(-c2ccccc2CCN)c(OC)c1`: 81.6%; for `O=C(c1cscn1)N1CCC2(CN(Cc3ccncc3)C2)C1`: -48%. As for `CN1C(=O)CC2(CCNCC2)c2ccccc21`, the INHIBITION turned out to be 2.59%. In the case of `CN(C)[C@@H]1CN(C(=O)COc2cccc(F)c2)C[C@H]1O` it was -21.2%. The same measure for `CC(C)c1cc(C(=O)N2CCN(C)[C@@H]3CS(=O)(=O)C[C@@H]32)no1`: -14.6%; for `Cc1nccc([C@@H]2C[C@@H]3CCN(Cc4c(C)noc4C)C[C@H]3O2)n1`: -6.6%; for `Cn1cc(CN2CCCC(CCc3ccccc3C(F)(F)F)C2)cn1` (stereo not given): 87.9%. The same measure for `COc1ccc(C)cc1CC(=O)N1CCN(CC(C)O)CC1` (stereo not given): -34.3%; for `Cc1cc(N(C)C)cc(C2CCN(S(=O)(=O)c3cccs3)C2)n1` (stereo not given): 84.1%; for `Cc1ccnc(NC(=O)c2[nH]nc(C(C)C)c2Br)c1`: 73.7%.

In the case of `Cc1cn2c(n1)C(CNCc1cccc3c1OCO3)CCC2` (stereo not given), the INHIBITION is 82.1%. `CCN1CCN(c2ccc(NC(=O)CC(C)C)c(C)c2)CC1`: the INHIBITION is given as -6.8%. In the case of `CCc1noc(CN(C)CCC(=O)Nc2ccc(C#N)c(Cl)c2)n1` it was 11.3%.

For the compound `Cc1nccn1CCN(C)c1nc(-c2ccc(Cl)cc2)nc2c1CNC2`, the INHIBITION stood at 70.5%.

Consider `OCCN1CCC(CNCc2ccc(Br)cc2)CC1`, for which the INHIBITION is 86.7%.

Regarding `Cc1ccc2[nH]c(CN(C)Cc3n[nH]c4c3CCC4)nc2c1`, the INHIBITION is listed as 82.3%.

Consider `CCN1C[C@H]2[C@@H](C1)N(C(=O)Cc1ccsc1)CC[C@H]2OC`, for which the INHIBITION was found to be -31.1%. In the case of `COCCNC1(c2ccc(Cl)cc2)CCOCC1` it was 65.6%; in that of `CCC(CN1CCCC1)NC(=O)C1(c2cccc(F)c2)CC1` (stereo not given), 84.7%. In the case of `CN(C)[C@H]1CCCCN(C(=O)c2cccc(-c3cccc(F)c3)c2)C1` it was 73.3%; in that of `Cc1ccc(-n2cnnn2)cc1NCC(=O)Nc1ccccc1Cl`, 79.3%. In the case of `c1ccc(O[C@@H]2CC[C@H]3[C@H]2OCCN3Cc2ccsc2)nc1` it was -77.6%; in that of `COc1cccc(CC(C)NC(=O)NCCNC(C)=O)c1` (stereo not given), -47.5%.

With `CCOCCC(=O)N1C[C@@H]2CC[C@H]1CN(Cc1ccncc1)C2`, the INHIBITION is listed as -31.8%. In the case of `O=C(CC(F)(F)F)N1C[C@H]2CCN[C@H]2C1` it was -86.8%; in that of `Cc1cccc(CN2CCN(C(=O)N(C)C)[C@@H]3CS(=O)(=O)C[C@@H]32)n1`, -85.1%; in that of `Cc1noc(C)c1CN1CCO[C@H]2CN(Cc3cnn(C)c3)C[C@H]21`, 13.9%. The same measure for `O=C(NC[C@]12COC[C@H]1CN(Cc1cccnc1)C2)C1CCC1`: -49.9%; for `CC(C)CN1CCCC1c1cc[nH]n1` (stereo not given): 91%; for `CC(NCC1CCN(CCO)CC1)c1ccc(OC(F)(F)F)cc1` (stereo not given): 93.8%. As for `CCN1CCC12CCN(C(=O)c1cc(C)on1)C2` (stereo not given), the INHIBITION is given as -10.1%. Regarding `OC[C@@H]1[C@H]2CN(c3ccccn3)CCN2C[C@H]1c1ccccc1`, the INHIBITION is recorded as 41.3%.

On to `C[C@@H]1CN(Cc2ccsc2)C[C@]12CCN(Cc1cccnc1)C2=O`, for which the INHIBITION is given as -45.2%. Take `CC(C)(C)n1cc(C(=O)O)c(-c2ccc(F)cc2F)n1`: the INHIBITION is -86.4%. In the case of `O=C1N(Cc2ccncc2)CCC12CCCNC2` (stereo not given) it was -59.6%. Take `CS(=O)(=O)c1ccc(CC(=O)N2CCN3CCNC(=O)C3C2)cc1` (stereo not given): the INHIBITION is listed as -50.4%. In the case of `CC(C)(C)n1cc(C2=CCN(CCNC(N)=O)CC2)cn1` it was -161%; in that of `CCN(CC)C[C@H]1CN2CC[C@H]1C[C@@H]2CNC(=O)c1ccco1`, -97.7%; in that of `CC(Cc1ccccc1Cl)NC(=O)Nc1cnn(CC(N)=O)c1` (stereo not given), -20.1%. The same measure for `COc1ccc(CN2C[C@@H]3OCCN(c4ncccn4)[C@@H]3C2)cc1`: -2.3%; for `O=C(Cc1ccc(O)c(Cl)c1)N1CCN(CC2CC2)[C@@H]2CS(=O)(=O)C[C@@H]21`: -53.2%; for `COc1c(CNCCc2c[nH]c3ccccc23)c(C)nn1C`: -60.7%. The same measure for `Cn1cccc1CNCC1CCCn2cc(C(C)(C)C)nc21` (stereo not given): 75.7%; for `CC(C)(C)n1ncc2c1NC(=O)CSC2c1ccc2c(c1)OCCO2` (stereo not given): -24.5%.

`CCc1ncc(CN2C[C@@H]3CC[C@H]2CN(C(=O)C2CCC2)C3)cn1`: the INHIBITION was -85.5%. The same measure for `Cc1cc(S(=O)(=O)N2C[C@H](C3CC3)[C@@H](N)C2)c(C)s1`: 86.1%. The same measure for `Cc1ccc(-c2noc(CC[C@@H]3CCCN4CCCC[C@H]34)n2)nn1`: -74.3%.

As to `O=C(NCc1cnn2cccnc12)C1CC2(CCNCC2)CN1` (stereo not given), the INHIBITION is given as -20.8%. The same measure for `CCCNC(=O)c1cn(C(C)(C)C)c2ncccc12`: -149%. In the case of `CC(C)Oc1ccc(C(O)CNCc2ccccc2C(F)(F)F)cc1` (stereo not given) it was 83.2%; in that of `Fc1cccc(CN2CCC3(CCN3c3ncccn3)C2)c1` (stereo not given), 27.1%; in that of `CCc1ccc(CN(CCN(C)C)Cc2ccc(C)s2)nc1`, 91.9%. For `Cc1ccc(CN2CC[C@]3(C[C@H](OCc4ccccn4)CO3)C2)o1`, the INHIBITION was 22.1%. The same measure for `CC(C)c1nc(CNCC2CCCN2c2cccnn2)cs1` (stereo not given): 71.1%; for `COc1cccc([C@@H]2CCN(Cc3cccc(C)n3)C[C@H]2O)c1`: -29.5%.

With `CC1CN(CC2CCCC2)CCN1c1ccc2nncn2n1` (stereo not given), the INHIBITION is given as 70.4%. In the case of `c1c[nH]c2nc(C3CCCNC3)nc-2c1` (stereo not given) it was -172%; in that of `Cn1cc(CN2CCCC(CCc3c(F)cccc3F)C2)cn1` (stereo not given), 79.3%; in that of `CC(=O)N1CCCC(c2ccc(N3CCN(C)CC3)cn2)C1` (stereo not given), -0.837%. For `c1ccc(CO[C@@H]2C[C@H]3CN(c4ncccn4)CCN3C2)nc1`, the INHIBITION came to -38.6%.

On to `CS(=O)(=O)NCc1cncc2c1CCN(CC1CCOC1)C2` (stereo not given), for which the INHIBITION is reported as -80.3%.

In the case of `CC1(C)CC(N(Cc2cccnc2)Cc2cccc(F)c2)CC(C)(C)N1`, the INHIBITION is listed as 76.6%. Turning to `CC(C)C1CN(c2cccc(C#N)n2)CCCN1Cc1ccc(F)cc1` (stereo not given), the INHIBITION is listed as 91.3%. With `CCS(=O)(=O)N1CCN(CC2CC2)c2ncccc2C1`, the INHIBITION is given as -94.6%. In the case of `Cc1ccc(N2CCO[C@H]3CN(Cc4cccnc4)C[C@H]32)nn1` it was -18.3%. On to `O=S1(=O)CCC(n2cc(C3=CCN(CCn4cccc4)CC3)cn2)C1` (stereo not given), for which the INHIBITION is reported as -22.4%. On to `Cc1cnn(CC(C)NCCc2cccs2)c1` (stereo not given), for which the INHIBITION was -30.1%. In the case of `CC(C)c1cc(N2CCC3(CC2)CN(C)CCN3C)ncn1` it was -11.3%. In the case of `CCC(C(=O)N1CCCSCC1)N1CCCC1=O` (stereo not given) it was -76.1%; in that of `CC(C)CCN1C[C@@H]2OCCN(c3ncc(F)cn3)[C@@H]2C1`, -2.26%; in that of `Cn1nc(-c2cccs2)cc1[C@H]1CN2CC[C@H]1C[C@@H]2CN`, -26%. The same measure for `NC(=O)N1CC2(CCNCC2)c2cc(Cl)ccc21`: -61%. Regarding `O=C(NCc1ccccn1)[C@]12COC[C@H]1CN(C1CCC1)C2`, the INHIBITION is reported as -26.3%.

Turning to `Cc1ccc(Cl)cc1-n1nnnc1C1(N2CCCC2)CCCCC1`, the INHIBITION is -125%.

For the compound `CCOC(=O)[C@@H]1[C@@H](c2ccccc2)CN2CCN(C(=O)N(C)C)C[C@H]12`, the INHIBITION is -64%. With `CC(C)=CCN1C[C@@H]2CC[C@H]1CN(C(=O)CSc1ccncc1)C2`, the INHIBITION amounted to -26.7%. The same measure for `NCC1CCCN(c2nc(-c3ccccc3)nc3c2CCNCC3)C1` (stereo not given): 85.9%. For `COc1ccc(NC(=O)CCN2CC=C(c3cnn(C)c3)CC2)c(C)c1`, the INHIBITION is listed as -33.1%. The same measure for `Cc1ccc(CN2CC[C@H]3NC(=O)CC[C@@H]32)o1`: -34.6%; for `CC1CCN(CC(=O)NC2CCN(C(C)c3ccccc3)CC2)CC1` (stereo not given): 84.3%; for `COCCN1CCN(Cc2cccnc2)[C@H]2CS(=O)(=O)C[C@H]21`: -9.43%.

Regarding `Cc1ccc(N2C[C@@H]3CN(Cc4ccoc4)CCO[C@@H]3C2)nn1`, the INHIBITION is given as -14.1%. With `CCN1CC(=O)NCC12CCN(C(=O)c1ccno1)C2` (stereo not given), the INHIBITION worked out at -7.44%.
